The list is not random: actives were taken first. Their share in the collection is about 2.5%.
Pol beta inh-1: blocks human DNA polymerase beta activity; 340,000 compounds, 1.3% hits; Potency, µM (titrated, usually from 114 µM), without a hit: at the highest dose activity change, negative = inhibition, actives largely listed as inhibitors; P06746; AID 485314; Pol beta primer extension/strand displacement, fluorescence kinetic; also: potency is read from the fitted curve at half-maximal effect; % is scaled to controls: 0 for no effect and ±100 for the full control effect
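Pol beta (10 nM) and compounds were preincubated 15 min at room temperature, then 50 nM substrate (final) started primer extension/strand displacement. Reads were taken at 0 and 10 min; concentration-response data were fitted to a four-parameter Hill equation.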
Pol iota inh: inhibitors of human DNA polymerase iota | Q9UNA4 | Pol iota fluorescent replication assay, 10 min | Potency, µM (series often up to 115 µM), for the others: at the top dose activity, negative = inhibition, usual class: inhibitors | 390,000 compounds, 1% hits | AID 588590; also: potency is read from the fitted curve at half-maximal effect
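Pol iota at 10 nM preincubated 15 min with compounds at room temperature; reaction started with fluorescent substrate, 50 nM final. Fluorescence read kinetically at 0 and 10 min; buffer-only wells as negative control.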
Pol eta inh-1: inhibitors of human DNA polymerase eta; recombinant Pol eta, fluorescent DNA replication assay; Potency, µM (highest dose often 114 µM), for the others: at the top dose activity change, negative = inhibition, usual class: inhibitors; 390,000 compounds, 1.2% hits; AID 588591; also: potency is read from the fitted curve at half-maximal effect; % is scaled to controls: 0 for no effect and ±100 for the full control effect
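Pol eta (10 nM) was preincubated with compounds for 15 min at room temperature, after which fluorescent replication substrate (50 nM final) was added to start the reaction. Fluorescence was read kinetically at 0 and 10 min.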
APEX1 inh: inhibitors of human APE1 endonuclease | 350,000 compounds, 0.35% hits | Potency, µM (doses to about 65.8 µM), for inactives: at the highest dose activity change, negative = inhibition, most hits filed as inhibitors | recombinant APE1, TAMRA/BHQ-2 abasic DNA cleavage fluorescence;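 also: potency is read from the fitted curve at half-maximal effect; plate controls were vehicle for no effect and reference inhibitor for full effect; nearly all actives have a fitted effect of over 55% in size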
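0.75 nM APE1 + cpd, 15 min RT; start w/ 50 nM TAMRA/BHQ-2 THF-abasic dsDNA; kinetic fluor 525/598 nm ×3 reads @60 s; Δ(read3−read1); normalized to DMSO and NSC13755 control wells.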
Pol kappa inh-1: DNA polymerase kappa (human) inhibition; Potency, µM (highest dose often 107 µM), inactives show top-dose activity, negative = inhibition, most hits filed as inhibitors; Q9UBT6; purified Pol kappa, fluorescent DNA synthesis assay, 10 min; 400,000 compounds, 0.53% hits; also: potency is read from the fitted curve at half-maximal effect; % is scaled to controls: 0 for no effect and ±100 for the full control effect
Target sequence (Q9UBT6 whole entry, looked up): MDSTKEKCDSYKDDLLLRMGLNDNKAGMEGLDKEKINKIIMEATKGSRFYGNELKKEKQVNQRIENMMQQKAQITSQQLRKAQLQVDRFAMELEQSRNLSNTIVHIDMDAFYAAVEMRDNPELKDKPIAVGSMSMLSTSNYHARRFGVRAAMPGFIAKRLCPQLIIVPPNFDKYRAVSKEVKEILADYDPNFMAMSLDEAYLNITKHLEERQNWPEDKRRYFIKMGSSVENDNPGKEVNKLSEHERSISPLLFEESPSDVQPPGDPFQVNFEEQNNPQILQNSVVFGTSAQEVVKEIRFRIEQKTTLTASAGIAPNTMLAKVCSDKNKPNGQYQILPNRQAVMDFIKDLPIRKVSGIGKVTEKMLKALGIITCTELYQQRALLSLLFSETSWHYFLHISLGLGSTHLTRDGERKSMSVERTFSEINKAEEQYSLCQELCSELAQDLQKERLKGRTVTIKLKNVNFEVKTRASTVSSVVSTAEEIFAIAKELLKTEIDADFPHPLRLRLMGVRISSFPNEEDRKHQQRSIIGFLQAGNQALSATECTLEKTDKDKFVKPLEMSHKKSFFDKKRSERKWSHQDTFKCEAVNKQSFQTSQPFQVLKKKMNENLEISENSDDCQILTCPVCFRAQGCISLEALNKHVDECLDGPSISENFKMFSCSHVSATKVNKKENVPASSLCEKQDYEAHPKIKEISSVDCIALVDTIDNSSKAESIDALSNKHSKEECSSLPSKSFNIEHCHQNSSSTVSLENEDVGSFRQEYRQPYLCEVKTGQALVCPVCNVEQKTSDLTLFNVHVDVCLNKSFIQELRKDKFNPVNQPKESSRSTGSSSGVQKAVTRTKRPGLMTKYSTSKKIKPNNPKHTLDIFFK
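Inhibition of 10 nM Pol kappa is measured by a fluorescent read-out at 0 and 10 min following addition of 50 nM substrate (final), with a 15-min room-temperature compound preincubation.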
L3MBTL1 inh-1: L3MBTL1 (human) inhibition. Q9Y468. AlphaScreen L3MBTL1–H3K9me1 peptide binding. Potency, µM (series often up to 57.1 µM), without a hit: at the highest dose activity, negative = inhibition, hits mostly inhibitors. 230,000 compounds, 0.66% hits. AID 485360; also: potency is read from the fitted curve at half-maximal effect; % is scaled to controls: 0 for no effect and ±100 for the full control effect; nearly all actives have a fitted effect of over 60% in size
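Displacement of a biotinylated histone H3(1-15) peptide monomethylated at Lys9 (75 nM) from L3MBTL1 (50 nM) was measured by AlphaScreen after a 30 min room-temperature compound incubation; cefsulodin titration served as intraplate control.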
Pol beta inh-2: Human Pol beta inhibitor hit validation; shares compounds with Pol beta inh-1; Pol beta primer extension/strand displacement, fluorescence kinetic; Potency, µM, usual class: inhibitors; 250 compounds, 87% hits; AID 540280; calls by dose curve; also: potency is read from the fitted curve at half-maximal effect
Klenow inh: Klenow polymerase inhibition, pol beta selectivity check. shares compounds with Pol beta inh-1. Klenow exo- polymerase counter-screen, fluorescent DNA substrate. activity change, negative = inhibition, % at 57.1 µM. 250 tested, under 10 active
HIV RT inh: HIV-1 RT inhibition, pol beta selectivity check | HIV-1 RT polymerase activity, counter-screen | shares compounds with Pol beta inh-1 | 250 tested, under 10 active | activity % (negative = inhibition, positive = activation), % at 57.1 µM
POLB inh gel: validation of human DNA polymerase beta inhibitors. shares compounds with Pol beta inh-1. radiolabeled primer extension gel assay, phosphorimager. AID 540325. 110 compounds, 91% hits. inhibition, % at 10 µM;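 active = inhibition at 10 µM of 30% or more; inconclusive = no clear call, values can overlap the other calls; inactive = inhibition at 10 µM under 30%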
L3MBTL1 inh-2: L3MBTL1 binding inhibition validated; AID 540279; 500 compounds, 91% hits; shares compounds with L3MBTL1 inh-1; L3MBTL1 methyl-lysine binding inhibition, biochemical qHTS; Potency, µM, hits mostly inhibitors; also: potency is read from the fitted curve at half-maximal effect; nearly all actives have a fitted effect of over 70% in size
AlphaScreen ctr2: counter-screen for L3MBTL1 inhibitors: AlphaScreen signal interference. shares compounds with L3MBTL1 inh-1. AlphaScreen counterscreen, signal inhibition. Potency, µM (doses to about 57.1 µM), without a hit: at the top dose activity change, negative = inhibition, hits mostly inhibitors. 500 tested, under 10 active; also: potency is read from the fitted curve at half-maximal effect; 0% is about no effect
PGK validate: validation of Trypanosoma brucei phosphoglycerate kinase inhibitors; TbPGK coupled GAPDH assay, Kinase-Glo luminescence; Potency, µM (top dose mostly 57.5 µM), for the others: at the highest dose activity change, negative = inhibition, actives largely listed as inhibitors; shares compounds with Pol kappa inh-1; 500 compounds, 79% hits; AID 686980; also: potency is read from the fitted curve at half-maximal effect; % is scaled to controls: 0 for no effect and ±100 for the full control effect; nearly all actives have a fitted effect of over 65% in size
Pol iota confirm: Confirm cherry-picked inhibitors of human polymerase iota; AID 720496; shares compounds with Pol kappa inh-1; Pol iota primer extension, TAMRA/BHQ fluorescence; 1,500 compounds, 77% hits; Potency, µM, most hits filed as inhibitors; also: potency is read from the fitted curve at half-maximal effect
Pol kappa inh-2: confirmation of human DNA polymerase kappa inhibitors; Potency, µM, actives largely listed as inhibitors; AID 720501; 920 compounds, 76% hits; purified Pol-kappa, fluorescent strand-displacement substrate; shares compounds with Pol eta inh-1; also: potency is read from the fitted curve at half-maximal effect
Pol eta inh-2: Pol eta (human) inhibition, cherry-pick confirmation | 2,600 compounds, 64% hits | Pol eta primer extension, TAMRA/BHQ fluorescence, 10 min | shares compounds with Pol eta inh-1 | Potency, µM, usual class: inhibitors; also: potency is read from the fitted curve at half-maximal effect
* = called active by the depositor; ? = inconclusive; / = no result given; [ ] = remark or other dose. Unless noted, calls follow the shape of the dose curve; as a rule, active = well fitted curve in the direction sought with a large enough effect; inconclusive = small, poorly fitted or top-dose-only effect, or another doubt; inactive = no such curve, though single readings can be large; an effect the other way counts as inactive or inconclusive.

SMILES	Pol beta inh-1	Pol iota inh	Pol eta inh-1	APEX1 inh	Pol kappa inh-1	L3MBTL1 inh-1	Pol beta inh-2	Klenow inh	HIV RT inh	POLB inh gel	Pol iota confirm	Pol eta inh-2	others
Cc1ccc(-n2nnnc2CNC(=O)c2ccc(F)cc2)cc1C	3.4%	14.5%	-19.8%	/	-2.8%[60.1 µM]	/	/	/	/	/	/	/
COc1ccc(C(C)=O)cc1CSCCC(=O)O	37.8%	-1.9%	-16.9%	10.9%	-9.3%	0.9%	/	/	/	/	/	/
Cc1cc(C)n(-c2nc(Nc3ccccc3)nc(-n3nc(C)cc3C)n2)n1	10µM*	-1.1%	?	-5.4%	-2.6%	-5.5%	?	-37.0	23.4	/	/	?
O=C(COC(=O)c1cccc(S(=O)(=O)N2CCN(c3ccccc3)CC2)c1)NCc1ccco1	20µM*	?	8.91µM*	?	79.4µM*	?	12.6*	-32.9	10.4	/	75.2*	42.6*
Cc1ccc(S(=O)(=O)N2CCC(c3ccncc3)CC2)c(C)c1	-0.5%	-2.6%	-15.4%	/	-8.7%[60.1 µM]	/	/	/	/	/	/	/
O=C(Nc1cccc(S(=O)(=O)NC2=NCCC2)c1)c1cc(-c2ccco2)nc2ccccc12	3.55µM*	8.91µM*	10µM*	7.94µM*	31.6µM*	7.08µM*	4.47*	-39.4	6.1	/	33.6*	23.9*
O=C(COc1ccc(S(=O)(=O)NC2CCCCC2)cc1)Nc1ccc(C(F)(F)F)cc1	27.5%	15.3%	-15.2%	/	-11.7%	/	/	/	/	/	/	/
COCCN1C=C2C(=O)C(C)(OC(=O)CCC(=O)OC)C(=O)C=C2C=C1C1CC1 (stereo not drawn)	20.8%	46.7%	-3.3%	-3.3%[12.4 µM]	-11.3%	/	/	/	/	/	/	/
Cc1nn(-c2ccccc2)c2nc(-c3ccco3)cc(C(=O)O)c12	14.1µM*	?	7.94µM*	?	28.2µM*	11.2µM*	25.1*	-36.9	?	65.0*	/	30.1*	L3MBTL1 inh-2=1.06*;AlphaScreen ctr2=2.5%
Cc1cc2cc(CCNC(=O)c3cccc([N+](=O)[O-])c3)c(=O)[nH]c2cc1C	13.4%	12.2%	-20.6%	-1.7%	-3.9%	6.9%	/	/	/	/	/	/
CSc1ccc2c(c1)N(CC[C@H]1CCCCN1C)c1ccccc1S2	/	/	/	-2.3%[21 µM]	-1.7%[12 µM]	/	/	/	/	/	/	/
Cc1nnc(NC(=O)COc2ccc3c(C)cc(=O)oc3c2)s1	20µM*	?	10µM*	-10.3%	-23.1%	/	22.4*	2.6	-3.9	95.9*	59.7*	75.7*
Cc1cc(/C=C2\C(=N)N3N=C(c4ccco4)SC3=NC2=O)c(C)n1Cc1ccccc1	10µM*	20µM*	22.4µM*	-5.0%	50.1µM*	?	14.1*	-11.1	-13.4	/	/	42.6*	Pol kappa inh-2=16.8*
O=C1[C@H](Cc2ccccc2)NC/C=C\C[C@@H](c2ccc(Cl)cc2)N1Cc1ccccc1	/	-4.9%	/	/	-0.7%	/	/	/	/	/	/	/
CCCCC(=O)N(Cc1ccc(-c2ccccc2-c2nn[nH]n2)cc1)[C@@H](C(=O)O)C(C)C	/	/	/	-4.1%	/	/	/	/	/	/	/	/
CC1CCCCC1NC(=O)COC(=O)c1c2c(nc3ccccc13)/C(=C/c1ccco1)CC2 (stereo not drawn)	11.2µM*	3.55µM*	8.91µM*	?	10µM*	?	17.8*	-27.0	-4.8	/	33.6*	21.3*
CCNC(=O)COC(=O)c1cc(-c2ccco2)nc2ccccc12	12.6µM*	8.91µM*	20µM*	25.1µM*	35.5µM*	25.1µM*	25.1*	-19.8	4.7	98.4*	33.6*	37.9*	L3MBTL1 inh-2=4.23*;AlphaScreen ctr2=6.4%
CCC(=O)NC1=C(NC(C)c2ccccc2)C(=O)c2ccccc2C1=O (stereo not drawn)	6.9%	41.8%	-1.4%	18.7%	-1.5%	/	/	/	/	/	/	/
C=C(C)C(=O)Nc1cccc(C2=NOC3(C2)C[C@H](C(N)=O)N(C(=O)c2ccccc2)C3)c1 (stereo partly drawn)	17.8µM*	50.1µM*	12.6µM*	-5.3%	?	/	28.2*	-31.9	-1.5	85.6*	/	26.9*	PGK validate=?
O=C(CSc1ccsc1[N+](=O)[O-])Nc1cc(F)ccc1F	12.6µM*	?	7.08µM*	1.4%	25.1µM*	39.8µM*	25.1*	-33.5	-5.3	99.1*	67*	42.6*	PGK validate=14.6µM*
Cc1nc(Nc2nc3ccccc3o2)nc2c1CCC2	6.7%	2.0%	4.5%	-0.3%	-16.7%	-0.3%	/	/	/	/	/	/
COc1ccc(NC(=O)Cn2ncc(Cl)c(Cl)c2=O)cc1S(=O)(=O)N1CCOCC1	10µM*	20µM*	7.08µM*	?	44.7µM*	14.1µM*	31.6*	-6.2	?	98.2*	67*	75.7*	L3MBTL1 inh-2=11.9*;AlphaScreen ctr2=22.5%

Assay outcomes as filed in PubChem BioAssay.
